Source: PubChem BioAssay (Tox21)
Inconclusive results are not listed. The source made the active and inactive calls. Unless noted, the call rests on the fitted dose curve.

What was measured:
[1] = Nuclear factor erythroid 2-related factor 2/antioxidant responsive element (Nrf2/ARE) small molecule agonists: qHTS cell viability counter screen in human keratinocytes (AID 1919968; active means well fitted curve in the direction sought with a large enough effect in the repeat runs; an effect the other way counts as inactive or inconclusive; further: nearly all actives have a fitted effect of over 55% in size)
Procedure, shortened: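 Cytotoxicity was multiplexed with the Nrf2/ARE luciferase assay in the same wells. Stably transfected HaCaT keratinocytes were treated with test compounds for 23 h at 37 C. Cell viability was then measured by CellTiter-Fluor fluorescence.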

[2] = target: Gonadotropin-releasing hormone receptor (Homo sapiens) (UniProt P30968); assay: Human gonadotropin-releasing hormone receptor (GnRHR) small molecule agonists, calcium flux assay in GnRHR-HEK293 cells (AID 1920063); further: nearly all actives have a fitted effect of over 35% in size
Procedure, shortened: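 Agonist activity was measured as intracellular calcium flux in HEK293 cells engineered to stably express human GnRHR. After dye loading for 1 hour at 37 C, compounds in DMSO were added and fluorescence was followed for 3 minutes.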

[3] = target: KiSS-1 receptor (Homo sapiens) (UniProt Q969F8); assay: Human kisspeptin (KISS1R) small molecule agonists, calcium flux assay in KISS1R-HEK293 cells (AID 1920064; active means well fitted curve in the direction sought with a large enough effect in the repeat runs; an effect the other way counts as inactive or inconclusive)
Procedure, shortened: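 Agonist activity is monitored as intracellular calcium rise in engineered HEK293 cells carrying human KISS1R. Cells are dye-loaded for 1 h at 37 C before compound addition, and fluorescence is recorded for 3 min.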

[4] = G protein-coupled receptor (GPCR) small molecule agonists, calcium flux assay: HEK293 wild type cell line counter screen (AID 1920065)
Procedure, shortened: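 Seed cells, incubate 18 h (37 C, 5% CO2); add calcium dye, 1 h at 37 C; pin-transfer compounds, ATP control or DMSO; read fluorescence 480/540 nm each second for 3 min.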

[5] = p53 small molecule agonists, cell-based qHTS assay with rat liver microsomes (AID 1963578)
Procedure, shortened: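 Agonist mode in p53RE-bla reporter cells, with compounds co-incubated 16 h at 37 C alongside 0.5 mg/mL rat liver microsomes and 0.5 mg/mL NADPH (final), followed by a 2 h LiveBLAzer detection step.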

[6] = p53 small molecule agonists, cell-based qHTS assay with human liver microsomes: qHTS cell viability counter screen (AID 1963579); further: nearly all actives have a fitted effect of over 45% in size
Procedure, shortened: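 Metabolically activated exposure: compounds, human liver microsomes and NADPH (0.5 mg/mL final apiece) were added to p53RE-bla cells seeded 5 h earlier, left 16 h at 37 C, and then assessed for viability by CellTiter-Glo luminescence.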

[7] = p53 small molecule agonists, cell-based qHTS assay with rat liver microsomes: qHTS cell viability counter screen (AID 1963580); further: nearly all actives have a fitted effect of over 45% in size
Procedure, shortened: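 Rat liver microsome (0.5 mg/mL final) and NADPH (0.5 mg/mL final) co-incubation with compounds for 16 h at 37 C on HCT-116 p53RE-bla cells; cytotoxicity taken from intracellular ATP luminescence.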

[8] = p53 small molecule agonists, cell-based qHTS assay: qHTS cell viability counter screen (AID 1963581); further: nearly all actives have a fitted effect of over 45% in size
Procedure, shortened: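 Viability was counter-screened in parallel with the p53 agonist reporter by measuring intracellular ATP luminescence in the same HCT-116 p53RE-bla wells after 16 h compound treatment at 37 C.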

[9] = target: 5-hydroxytryptamine receptor 2A (Homo sapiens) (UniProt P28223); assay: 5-hydroxytryptamine receptor 2A (HTR2A) small molecule antagonists, cell-based qHTS assay (AID 1963586); further: nearly all actives have a fitted effect of over 45% in size
Procedure, shortened: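 CHO cells stably expressing human HTR2A were plated for 18 h at 37 C, then loaded with calcium dye for 1 h. Compounds were preincubated 5 min at room temperature before DOI (4 nM solution) was added. Kinetic fluorescence was read for 3 min.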

[10] = target: 5-hydroxytryptamine receptor 2A (Homo sapiens) (UniProt P28223); assay: 5-hydroxytryptamine receptor 2A (HTR2A) small molecule agonists, cell-based qHTS assay (AID 1963587); further: nearly all actives have a fitted effect of over 30% in size
Procedure, shortened: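 Kinetic calcium-flux fluorescence (2 min, 1 sec intervals) after compound addition in agonist mode. HTR2A-CHO cells were cultured 18 h, then dye-loaded 1 h at 37 C.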

[11] = target: Muscarinic acetylcholine receptor M1 (Homo sapiens) (UniProt P11229); assay: Cholinergic receptor muscarinic 1 (CHRM1) small molecule antagonists, cell-based qHTS assay (AID 1963588); further: nearly all actives have a fitted effect of over 40% in size; further: potency means the concentration at half of the fitted maximal effect
Procedure, shortened: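 Compounds were tested at 15 concentrations in three independent runs. Dye-loaded CHRM1-CHO cells were exposed 5 min at room temperature before stimulation by acetylcholine added at 50nM. Intracellular calcium was read kinetically on FDSS for 3 min.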

[12] = target: Muscarinic acetylcholine receptor M1 (Homo sapiens) (UniProt P11229); assay: Cholinergic receptor muscarinic 1 (CHRM1) small molecule agonists, cell-based qHTS assay (AID 1963589); further: nearly all actives have a fitted effect of over 35% in size
Procedure, shortened: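 Cells were plated and incubated 18 h at 37 C/5% CO2, loaded with calcium dye for 1 h at 37 C, then treated with compounds in DMSO. Fluorescence was recorded kinetically at 1 sec intervals.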

[13] = cAMP Responsive Elements (CRE) small molecule agonists, cell-based qHTS assay (AID 1963590)
Procedure, shortened: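 Cells carrying a CRE-driven beta-lactamase reporter (HEK 293T) are seeded, incubated overnight (18 h), and treated with test compounds for 3 h at 37 C; reporter activity is then detected with a FRET substrate after 2 h at room temperature.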

[14] = cAMP Responsive Elements (CRE) small molecule antagonists, cell-based qHTS assay (AID 1963591; active means well fitted inhibition curve with a large enough effect in the signal ratio in the repeat runs, not every such curve was filed as active; the % refers to the signal ratio)
Procedure, shortened: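 Cells (CRE-bla HEK 293T, DMEM with 10% dialyzed FBS and 25 mM HEPES) are seeded and incubated 18 h. Compounds are added with NKH477 agonist at 0.25 uM final for 3 h, then FRET substrate for 2 h.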

[15] = target: Beta-2 adrenergic receptor (Homo sapiens) (UniProt P07550); assay: Adrenergic beta2 receptor (ADRB2) small molecule antagonists, cell-based qHTS assay (AID 1963592); further: series mostly up to about 92 µM; nearly all actives have a fitted effect of over 50% in size
Procedure, shortened: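 Assay format: CHO-ADRB2 cells, 18-20hr seeding at 37C/5% CO2, then compound plus 1nM isoproterenol agonist mix for 0.5hr RT. Homogeneous time-resolved fluorescence cAMP detection after 1hr, expressed as 665/615 nm ratio.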

[16] = target: D(2) dopamine receptor (Homo sapiens) (UniProt P14416); assay: Dopamine D2 receptor (DRD2) small molecule agonists, cell-based qHTS assay (AID 1963594); further: nearly all actives have a fitted effect of over 35% in size
Procedure, shortened: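 cAMP accumulation in DRD2-HEK293 cells measured by HTRF after 1 h detection; compounds added 10 min before NKH477 (200nM […]) forskolin-analogue stimulation, 30 min at room temperature, with Ro20-1724 present at 0.1 mM final.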

[17] = target: D(2) dopamine receptor (Homo sapiens) (UniProt P14416); assay: Dopamine D2 receptor (DRD2) small molecule antagonists, cell-based qHTS assay (AID 1963595; active means well fitted inhibition curve with a large enough effect in the signal ratio in the repeat runs, with a control signal flat; the % refers to the signal ratio)
Procedure, shortened: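 Antagonist mode in DRD2-HEK293 cells: after compound addition with 0.1 mM Ro20-1724, cells received quinpirole (12 nM) and NKH477 (200 nM) for 30 min at room temperature; HTRF cAMP read after 1 h detection.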

[18] = target: Beta-2 adrenergic receptor (Homo sapiens) (UniProt P07550); assay: Adrenergic beta2 receptor (ADRB2) small molecule agonists, cell-based qHTS assay (AID 1963593);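 further: CHO cells stably overexpressing human ADRB2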
Procedure, shortened: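 CHO cells stably over-expressing ADRB2 were plated overnight at 37C, then dosed with compounds plus a stimulation mix containing 100uM IBMX and 25uM Ro-20-1724 for 0.5hr at room temperature. cAMP was measured by HTRF competition, 1hr.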

[19] = p53 small molecule agonists, cell-based qHTS assay (AID 1963582; active means well fitted activation curve with a large enough effect in the signal ratio in the repeat runs, not every such curve was filed as active; the % refers to the signal ratio)
Procedure, shortened: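 Cells carrying a p53-responsive bla reporter are treated with test compounds for 16 h at 37 C; beta-lactamase activity is then detected with LiveBLAzer B/G FRET substrate after 2 h at room temperature.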
On the % scale 0 is the no-effect control and ±100 the full control effect.

KiSS-1 receptor (Homo sapiens), sequence (Q969F8 whole entry, looked up): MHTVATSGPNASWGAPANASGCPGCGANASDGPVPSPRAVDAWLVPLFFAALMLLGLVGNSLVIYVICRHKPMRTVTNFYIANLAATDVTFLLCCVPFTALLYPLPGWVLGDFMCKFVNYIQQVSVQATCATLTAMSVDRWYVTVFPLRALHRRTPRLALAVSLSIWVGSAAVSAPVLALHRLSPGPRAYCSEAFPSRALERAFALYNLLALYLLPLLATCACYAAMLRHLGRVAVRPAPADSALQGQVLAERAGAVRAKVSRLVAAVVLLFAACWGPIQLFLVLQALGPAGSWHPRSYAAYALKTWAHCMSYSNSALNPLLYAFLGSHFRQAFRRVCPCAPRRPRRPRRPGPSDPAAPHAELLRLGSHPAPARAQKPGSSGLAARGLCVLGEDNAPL
Muscarinic acetylcholine receptor M1 (Homo sapiens), sequence (P11229 whole entry, looked up): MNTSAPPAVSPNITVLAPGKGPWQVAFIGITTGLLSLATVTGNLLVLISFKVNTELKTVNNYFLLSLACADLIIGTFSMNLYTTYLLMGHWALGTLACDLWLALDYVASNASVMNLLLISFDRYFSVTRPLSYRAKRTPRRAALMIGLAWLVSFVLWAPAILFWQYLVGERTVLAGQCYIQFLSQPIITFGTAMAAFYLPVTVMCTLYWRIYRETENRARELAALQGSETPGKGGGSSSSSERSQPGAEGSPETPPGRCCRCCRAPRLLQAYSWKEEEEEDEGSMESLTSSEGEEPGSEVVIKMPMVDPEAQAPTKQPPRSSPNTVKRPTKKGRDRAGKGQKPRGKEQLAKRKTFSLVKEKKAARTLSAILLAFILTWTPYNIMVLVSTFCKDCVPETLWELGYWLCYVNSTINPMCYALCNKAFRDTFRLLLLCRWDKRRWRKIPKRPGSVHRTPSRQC
Beta-2 adrenergic receptor (Homo sapiens), sequence (P07550 whole entry, looked up): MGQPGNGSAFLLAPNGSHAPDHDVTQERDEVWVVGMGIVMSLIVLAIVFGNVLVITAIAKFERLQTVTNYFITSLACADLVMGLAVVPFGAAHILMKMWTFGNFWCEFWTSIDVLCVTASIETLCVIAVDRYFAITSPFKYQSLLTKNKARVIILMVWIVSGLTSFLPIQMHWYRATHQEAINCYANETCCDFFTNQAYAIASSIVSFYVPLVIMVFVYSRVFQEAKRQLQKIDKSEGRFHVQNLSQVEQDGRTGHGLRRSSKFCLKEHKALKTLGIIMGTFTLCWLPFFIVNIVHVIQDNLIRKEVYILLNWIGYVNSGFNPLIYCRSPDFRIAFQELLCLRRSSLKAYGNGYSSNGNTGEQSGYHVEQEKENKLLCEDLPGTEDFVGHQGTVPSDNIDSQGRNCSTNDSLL
5-hydroxytryptamine receptor 2A (Homo sapiens), sequence (P28223 whole entry, looked up): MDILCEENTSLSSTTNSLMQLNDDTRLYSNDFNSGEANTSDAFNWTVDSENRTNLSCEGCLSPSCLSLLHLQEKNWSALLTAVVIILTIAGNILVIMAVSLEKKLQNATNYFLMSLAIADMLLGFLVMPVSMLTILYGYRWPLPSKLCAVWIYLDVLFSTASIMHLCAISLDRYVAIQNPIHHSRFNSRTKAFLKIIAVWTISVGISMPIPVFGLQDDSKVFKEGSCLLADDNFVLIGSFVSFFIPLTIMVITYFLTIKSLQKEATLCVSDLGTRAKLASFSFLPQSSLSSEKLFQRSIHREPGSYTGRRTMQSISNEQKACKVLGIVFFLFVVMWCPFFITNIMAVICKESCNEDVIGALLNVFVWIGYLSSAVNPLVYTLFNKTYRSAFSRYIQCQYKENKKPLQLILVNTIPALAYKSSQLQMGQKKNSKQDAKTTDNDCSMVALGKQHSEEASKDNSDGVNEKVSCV
D(2) dopamine receptor (Homo sapiens), sequence (P14416 whole entry, looked up): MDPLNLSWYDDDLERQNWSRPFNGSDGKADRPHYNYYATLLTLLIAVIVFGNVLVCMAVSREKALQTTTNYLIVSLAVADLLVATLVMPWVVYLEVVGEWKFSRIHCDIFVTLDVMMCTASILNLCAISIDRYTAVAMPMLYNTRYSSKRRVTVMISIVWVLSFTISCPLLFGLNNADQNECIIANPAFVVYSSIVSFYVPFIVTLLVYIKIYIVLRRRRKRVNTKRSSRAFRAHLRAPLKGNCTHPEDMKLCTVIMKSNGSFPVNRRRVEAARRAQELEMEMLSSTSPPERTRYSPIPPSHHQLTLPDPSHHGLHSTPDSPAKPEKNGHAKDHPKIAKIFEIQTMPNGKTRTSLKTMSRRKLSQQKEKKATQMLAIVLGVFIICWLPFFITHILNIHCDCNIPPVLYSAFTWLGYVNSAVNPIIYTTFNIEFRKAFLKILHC
Gonadotropin-releasing hormone receptor (Homo sapiens), sequence (P30968 whole entry, looked up): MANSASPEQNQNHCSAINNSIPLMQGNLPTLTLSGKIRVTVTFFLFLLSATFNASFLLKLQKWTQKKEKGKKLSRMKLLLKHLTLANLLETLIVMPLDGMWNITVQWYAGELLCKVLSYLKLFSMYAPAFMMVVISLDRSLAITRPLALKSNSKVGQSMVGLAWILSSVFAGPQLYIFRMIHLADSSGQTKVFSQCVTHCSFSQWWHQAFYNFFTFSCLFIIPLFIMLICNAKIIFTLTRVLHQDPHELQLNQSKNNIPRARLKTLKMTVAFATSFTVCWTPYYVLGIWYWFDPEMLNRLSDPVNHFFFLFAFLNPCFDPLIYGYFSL

Cc1nc2ccccc2c(=O)n1-c1ccccc1Cl
inactive: Potency [1] | Potency [2] | Potency [3] | Potency [4] | Potency [5] | Potency [6] | Potency [7] | Potency [8] | Potency [9] | Potency [10] | Potency [11] | Potency [12] | Potency [13] | Potency [14] | Potency [15] | Potency [16] | Potency [17]

C1=CCC=C1
inactive: Potency [1] | Potency [2] | Potency [3] | Potency [4] | Potency [6] | Potency [7] | Potency [8] | Potency [9] | Potency [10] | Potency [11] | Potency [12] | Potency [13] | Potency [14] | Potency [15] | Potency [18] | Potency [16] | Potency [17]

CCOC(=O)C(SP(=S)(OC)OC)c1ccccc1 (stereo unspecified)
inactive: Potency [1] | Potency [2] | Potency [3] | Potency [4] | Potency [6] | Potency [7] | Potency [8] | Potency [19] | Potency [9] | Potency [10] | Potency [11] | Potency [13] | Potency [14] | Potency [15] | Potency [18] | Potency [16] | Potency [17]

C=CC(=O)OCC(C)O (stereo unspecified)
inactive: Potency [1] | Potency [2] | Potency [3] | Potency [4] | Potency [6] | Potency [7] | Potency [8] | Potency [9] | Potency [10] | Potency [12] | Potency [13] | Potency [14] | Potency [15] | Potency [16] | Potency [17]

CC(C)Oc1cccc(NC(=O)c2ccccc2C(F)(F)F)c1
inactive: Potency [1] | Potency [2] | Potency [3] | Potency [4] | Potency [5] | Potency [6] | Potency [19] | Potency [10] | Potency [12] | Potency [16]
active: Potency [11] 11.9 nM

CCCCOP(=O)(O)OCCCC
inactive: Potency [1] | Potency [2] | Potency [3] | Potency [4] | Potency [6] | Potency [7] | Potency [8] | Potency [9] | Potency [10] | Potency [11] | Potency [12] | Potency [13] | Potency [14] | Potency [15] | Potency [18] | Potency [16] | Potency [17]

Cc1c(Cl)c(=O)oc2cc(OP(=O)(OCCCl)OCCCl)ccc12
inactive: Potency [1] | Potency [2] | Potency [3] | Potency [4] | Potency [6] | Potency [7] | Potency [8] | Potency [19] | Potency [9] | Potency [12] | Potency [15] | Potency [17]

O=C1c2ccccc2C(=O)c2ccccc21
inactive: activity change, negative = cytotoxicity [1] 8.6% [at 19 µM] | activity change [2] -0.0358% [at 11.8 µM, hits give high values] | activation [3] 8.4% [at 15.8 µM] | activation [4] 0.614% [at 11.8 µM] | activation [5] -4.38% [at 13.6 µM] | activity change, negative = cytotoxicity [6] 2.91% [at 13.5 µM] | activity change, negative = cytotoxicity [7] 1.32% [at 13.5 µM] | activity change, negative = cytotoxicity [8] 5.09% [at 13.5 µM] | activation [19] -1.94% [at 13.5 µM] | activation [10] -4.26% [at 15.9 µM] | activity, negative = inhibition [11] 2.2% [at 12.6 µM] | activation [13] -2.22% [at 19 µM] | activity change, negative = inhibition [14] -5.21% [at 18.9 µM] | activation [18] -36.8% [at 19 µM] | activity change, negative = inhibition [17] -1.46% [at 18.9 µM]
